These results are taken from PubChem BioAssay AID2253 (Southern Research Specialized Biocontainment Screening …, 2010).

Screen size: about 2,200 compounds; about 1,300 (59%) were called active. The rule behind the calls is not given here. So high a share suggests a set chosen from earlier hits. These entries were drawn from the full list. Where a call stands in place of a potency, no number is given. Potency and affinity values are given separately.

The nature of the assay: human monocytic cell viability reduction – S. typhimurium screen hits, cytotoxicity control for Salmonella PhoP regulon inhibitors, dose response (AID 2253). The conditions noted are these: THP-1 viability, CellTiter-Glo luminescence, 72 h; series mostly up to 50 µM. In general terms: ATP-based viability assays read luminescence as a measure of living cells.
On to `CCn1c(=O)c(=O)[nH]c2cc(C(=O)NCC3CCCCC3)ccc21`, for which the call was inactive. In the case of `Oc1ccc(Nc2nc(-c3cccs3)cs2)cc1` it was “inactive”; in that of `O=C1c2ccccc2C(=O)N1c1cccc(-c2csc(Nc3ccc4c(c3)OCO4)n2)c1`, “inactive”; in that of `Cn1c(COc2ccccc2)nnc1SCc1nc2ccccc2[nH]1`, “inactive”. The entry for `c1ccc2[nH]c(CSc3nccs3)nc2c1` is “inactive”; for `Cc1nn2c(=O)cc(CSc3nc4ccccc4[nH]3)nc2s1` it is “inactive”. In the case of `O=C1NC(=O)C(=C2CCCCCC2)S1` it was “inactive”. Turning to `Cc1ncoc1C(=O)Nc1cccc(Cl)c1`, the call was inactive. For `CS(=O)(=O)c1ccc([C@@H](O)[C@@H](CF)NC(=O)C(Cl)Cl)cc1`, the call was inactive. The entry for `CC(=O)C1=C(C)Nc2ncnn2C1c1ccccc1OCc1ccccc1` (configuration not stated) is “inactive”. The entry for `O=C(c1ccccc1)c1nc2ccccc2n(CCCn2c(=O)c(C(=O)c3ccccc3)nc3ccccc32)c1=O` is “inactive”; for `COC(=O)CN1C(c2ccc(OC)cc2)=Nc2ccc(Cl)cc2C1c1ccccc1` (configuration not stated) it is “inactive”.

On to `CC[C@H]1OC(=O)[C@H](C)[C@@H](O[C@H]2C[C@@](C)(OC)[C@@H](O)[C@H](C)O2)[C@H](C)[C@@H](O[C@@H]2O[C@H](C)C[C@H](N(C)C)[C@H]2O)[C@](C)(O)C[C@@H](C)[C@@H]2N[C@@H](COCCOC)O[C@H]([C@H]2C)[C@]1(C)O`, for which the result was inactive. `CC[C@H]1OC(=O)[C@H](C)[C@@H](O[C@H]2C[C@@](C)(OC)[C@@H](O)[C@H](C)O2)[C@H](C)[C@@H](O[C@@H]2O[C@H](C)C[C@H](N(C)C)[C@H]2O)[C@](C)(O)C[C@@H](C)CN(C)[C@H](C)[C@@H](O)[C@]1(C)O`: the call was inactive. The entry for `COc1ccccc1CC(=O)N1CCN(c2ccccn2)CC1` is “inactive”; for `COCC(=O)N(Cc1ccco1)c1nnc(C2CCOC2)s1` (configuration not stated) it is “inactive”. The entry for `COc1ccc(OC)c(NC(=O)c2cc3c(Cl)nc4ccccc4c3s2)c1` is “inactive”.

For `C=CCNc1nnc(Cl)c2ccccc12`, the compound was called inactive.

As to `Cc1ccc2[nH]c3c(=O)n(CCc4cnc[nH]4)cnc3c2c1`, the compound was called inactive. In the case of `COc1ccc(C(=O)NCCC2=CCCCC2)cc1OC` it was “inactive”; in that of `O=P(Cc1cc[n+]([O-])cc1)(c1ccccc1)c1ccccc1`, “inactive”. In the case of `NC(=S)c1cc2ccc(O)cc2oc1=O` it was “inactive”. The entry for `O=C(NCc1cccs1)Nc1cccs1` is “inactive”; for `Cn1ncc(Br)c1C(=O)NCc1cccs1` it is “inactive”. As for `CC(C)=CCN1CCN(Cc2ccoc2)CC1CCO` (configuration not stated), the compound was classed as inactive. In the case of `COc1ccc(NC(=O)CSc2nc(C)cs2)cc1OC` it was “inactive”; in that of `CSC(=NS(=O)(=O)c1ccccc1)SC`, “inactive”. In the case of `O=C(NCc1ccco1)C1CC(=O)N(CCc2ccccc2)C1` (configuration not stated) it was “inactive”; in that of `CCn1nc(C(=O)NCc2ccco2)c(Cl)c1Cl`, “inactive”; in that of `O=C(CNc1ccccc1)Nc1ccc(F)cc1`, “inactive”.

Regarding `CCN(CC(=O)Nc1ccc(N2CCOCC2)cc1)Cc1nc2ccccc2c(=O)[nH]1`, the compound was classed as inactive.

For `Cc1c(C(c2cccc([N+](=O)[O-])c2O)c2c(C)n(C)n(-c3ccccc3)c2=O)c(=O)n(-c2ccccc2)n1C`, the compound was called inactive. The entry for `Cc1ccc(CNC(=O)c2cccc(S(C)(=O)=O)c2)cc1` is “inactive”.

In the case of `CN(C)C(=O)c1cn(N(C)c2ncc(C(F)(F)F)cc2Cl)c(=O)c2ccccc12`, the outcome was inactive. The entry for `COc1cc(C2Nc3cccc4cccc(c34)N2)cc(OC)c1O` is “inactive”; for `CCOc1cc(C2Nc3cccc4cccc(c34)N2)ccc1O` it is “inactive”. The entry for `NC(=O)c1ccccc1NC(=O)/C=C/C(=O)O` is “inactive”; for `COc1ccc(NC(=O)c2sccc2SCC#N)cc1` it is “inactive”. In the case of `COC(=O)C1(O)CC(C(C)C)=NN1C(=O)c1ccc(Cl)cc1` (configuration not stated) it was “inactive”; in that of `CCCCn1cnc2sc(-c3ccccc3)cc2c1=O`, “inactive”. On to `CCn1cc(C(=O)O)c(=O)c2cc(F)c(N3CCNCC3)cc21`, for which the compound was classed as inactive. The entry for `CC(=O)Nc1ccc(C(=O)N2CCN(C(=O)c3ccco3)CC2)cc1` is “inactive”; for `COc1cc(OC)c(NC(=O)Nc2ccc(OC)c(OC)c2)cc1Cl` it is “inactive”; for `CCn1cc(C(=O)O)c(=O)c2cc(F)c(N3CCN(C)CC3)cc21` it is “inactive”.

In the case of `Cc1ccc(NC(=O)COc2ncnc3c(Cl)cc(Cl)cc23)cc1[N+](=O)[O-]`, the outcome was inactive. The entry for `O=C1OCC(CO)(CO)N=C1NNc1ccc(Cl)c(Cl)c1` is “inactive”; for `COC(=O)CCC(=O)Nc1ccc(Cl)c(Cl)c1` it is “inactive”; for `CC(C)Cc1oc(C(=O)O)cc1CN` it is “inactive”. The entry for `Cc1ccc(CNc2oc(-c3cccs3)nc2C#N)cc1` is “inactive”; for `CC1C(C#N)=C(N)OC2=C1C(=O)CCC2` (configuration not stated) it is “inactive”. The entry for `CCCCN(CCCC)C(=O)c1cn(CC)c2cc(N3CCN(C)CC3)c(F)cc2c1=O` is “inactive”. For the compound `Cc1[nH][nH]c(=O)c1C(c1ccc(O)c([N+](=O)[O-])c1)c1c(C)[nH][nH]c1=O`, the call was inactive.

Take `COc1cc(CNCc2ccccn2)ccc1OCC(=O)NC(C)(C)C`: the result was inactive. The entry for `O=C(CN(c1ccc(F)cc1)S(=O)(=O)c1ccc2c(c1)OCCO2)NCc1cccnc1` is “inactive”; for `COCCn1cc(C(=O)N2CCC(C)CC2)c2c3ccccc3n(C)c2c1=O` it is “inactive”; for `Cc1ccc(S(=O)(=O)N2CCC(C(N)=O)CC2)c(C)c1C` it is “inactive”.

As to `O=C(NCc1cccs1)[C@@H]1CSC2c3ccccc3C(=O)N21` (some centres not stated), the compound was classed as inactive.
